# Hit rate of the full screen: of about 16,000 compounds, about 5,100 (32%) were called active. Roughly 25% stayed inconclusive and do not appear here. The call rests on the fitted dose curve; in most records, active means well fitted curve in the direction sought with a large enough effect; inconclusive means small, poorly fitted or top-dose-only effect, or effect the other way; inactive means no such curve, though single readings can be large or run the other way. The list shows a part of the results.
# Target: Cytochrome P450 3A4 (Homo sapiens) (UniProt P08684)
# Sequence (P08684 whole entry, looked up): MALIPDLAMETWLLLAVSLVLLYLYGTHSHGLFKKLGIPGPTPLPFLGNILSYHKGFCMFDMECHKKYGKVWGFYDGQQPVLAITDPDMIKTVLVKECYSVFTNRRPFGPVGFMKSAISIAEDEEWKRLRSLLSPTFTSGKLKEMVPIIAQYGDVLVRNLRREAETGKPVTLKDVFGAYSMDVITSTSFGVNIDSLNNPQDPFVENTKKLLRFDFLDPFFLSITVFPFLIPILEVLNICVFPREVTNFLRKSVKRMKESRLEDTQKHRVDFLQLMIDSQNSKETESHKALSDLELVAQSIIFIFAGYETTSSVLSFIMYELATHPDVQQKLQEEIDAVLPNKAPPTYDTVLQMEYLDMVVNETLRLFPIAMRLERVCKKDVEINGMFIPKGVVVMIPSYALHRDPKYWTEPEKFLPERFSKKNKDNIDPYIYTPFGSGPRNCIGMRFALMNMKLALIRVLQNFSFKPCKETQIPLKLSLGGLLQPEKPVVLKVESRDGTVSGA
# Assay: Cytochrome panel assay with activity outcomes
# Conditions: recombinant CYP, pro-luciferin dealkylation, luminescence, p450-cyp3a4; series mostly up to 57.1 µM; activity, negative = inhibition: at the top concentration
# On the % scale 0 is the no-effect control and ±100 the full control effect.
SMILES,"activity, negative = inhibition",AC50
COc1ccccc1CN1CCCC2(CCNCC2)C1,-16.5% (inactive),
COc1ccc(CNc2ncnc3ccc(-c4cccc(C#N)c4)cc23)c(OC)c1,,1.58 µM (active)
COC(=O)C/C=C\[C@@H](C)[C@@H](/C=N\O[C@@H](C)CN1CCCc2nc(C)c(C)cc21)NS(=O)(=O)c1ccc(C)cc1,-80.9% [at 11.4 µM] (inactive),
CN(C)c1ncc2nc(-c3ccc(F)cc3)c(=O)n(CCC#N)c2n1,-6.39% (inactive),
O=C(COc1ccc(Cl)cc1)N(Cc1ccccc1)c1ccccn1,,22.4 µM (active)
CCN1C(=O)[C@H]2[C@H]3[C@H](O)[C@H](O)C/C(=N/OC[C@@H](O)[C@H]4O[C@H]5OC(C)(C)O[C@H]5[C@@H]4O)[C@@H]3CC[C@@H]2C1=O,-16.2% [at 11.4 µM] (inactive),
CCN(CC)CCC(=O)Nc1ccc2c(c1)N(C(=O)CN(CC)CC)c1ccccc1CC2,3.63% [at 2.29 µM] (inactive),
O=C(O)c1ccccc1OP(=O)(O)O,-3.92% [at 25.6 µM] (inactive),
COc1ccc(C[C@@](C)(N)C(=O)O)cc1OC,-53.3% [at 25.6 µM] (inactive),
COc1ccc(S(=O)(=O)n2ccc(-c3cnc(-c4ccccc4)s3)n2)cc1,,3.98 µM (active)
O=C(O)c1ccccc1C(=O)NCc1ccc(F)cc1,12.7% (inactive),
Cc1ccccc1-c1nccc(NCc2cccnc2)n1,,3.98 µM (active)
CC1CCCC(n2c(=S)[nH]c3ccccc3c2=O)C1C (stereo not given),,7.94 µM (active)
COc1ccccc1CNc1ncnc2ccc(-c3ccccc3C#N)cc12,,3.98 µM (active)
COc1ccc(N(CC(=O)O)N=O)cc1,-6.51% [at 11.4 µM] (inactive),
CO[C@@H]1COC(=O)C/C=C\[C@H](C)COC(=O)[C@H](C)NC(=O)C/C=C\[C@H]1C,-19.1% [at 11.4 µM] (inactive),
O=C(O)c1ccccc1C(=O)Nc1nccs1,-3.78% (inactive),
Cc1nn(C)cc1CNC(=O)CCC(=O)O,,inactive
CC(C)(C)COS(=O)OCC(C)(C)C,-4.89% [at 11.4 µM] (inactive),
CC(C)C(=O)NCCn1ccc2ccccc21,,12.6 µM (active)
NC(N)=[N+]1CCc2ccccc2C1,-1.96% (inactive),
O=C(CN1CCCCC1)Nc1cccc([N+](=O)[O-])c1,22.9% (inactive),

SMILES,"activity, negative = inhibition",AC50
O=C(OCC1CC(c2ccccc2)=NO1)c1ccc(Cl)cc1 (stereo not given),-4.52% (inactive),
Nc1c2c(nc3ccccc13)CCCC2,-22.4% (inactive),
COCCNc1ccnc(-c2ccccc2CN(C)C)n1,-19.7% (inactive),
CC(=O)c1cn(CCCCCCCCCCn2cc(C(C)=O)c(=O)[nH]c2=O)c(=O)[nH]c1=O,2.06% [at 2.29 µM] (inactive),
O=C(c1sc2ccccc2c1Cl)N1CCN(c2ccc(F)cc2)CC1,,14.1 µM (active)
Oc1ccc2ccccc2c1Cc1c(O)ccc2ccccc12,-19% [at 11.4 µM] (inactive),
Clc1ccc2c(NCCNc3ccnc4cc(Cl)ccc34)ccnc2c1,4.32% [at 11.4 µM] (inactive),
CCC/C=C(\CCC)C(NS(=O)(=O)c1ccc(Cl)cc1)c1ccc(C(=O)OC)cc1 (stereo not given),,3.98 µM (active)
CCOC(=O)C1=C(C)NC2(O)c3ccccc3C(=O)C12O (stereo not given),8.09% (inactive),
CCCCc1nc(SCC(=O)Nc2ncccn2)n[nH]1,-1.67% (inactive),
Cc1sc(NC(=O)C2CCCCC2)c(C#N)c1-c1ccccc1,,8.91 µM (active)
COc1ccc(C2C(=O)N(CCc3ccccc3)CC(=O)N2C2CCCC2)cc1 (stereo not given),,6.31 µM (active)
O=C(O)CCCCCNC(=O)c1ccccc1Br,-0.958% (inactive),
NC(=O)/C(=C\c1ccncc1)c1cccc2ccccc12,,3.16 µM (active)
O=C(c1ccc(F)cc1)C1CCN(C(=S)Nc2ccccc2)CC1,,10 µM (active)
COc1ccccc1CNc1ncnc2ccc(-c3ccoc3)cc12,,15.8 µM (active)
Cc1cccc(C(CC(=O)N2CCCC2)c2ccccc2)c1O (stereo not given),,2.51 µM (active)
Nc1ccccc1CCCC(=O)O,0.683% [at 11.4 µM] (inactive),
CC(C)(CC(=O)N1CCN(c2ccc(Cl)cc2)CC1)CC1=NS(=O)(=O)c2ccccc2N1,,2.51 µM (active)
Cc1cccc(Oc2coc3cc(OC(=O)c4cccs4)ccc3c2=O)c1,,11.2 µM (active)
COCC(=O)N1CCC2(CC1)CN(C(=O)Nc1ccccc1)C2,-5.28% (inactive),
CC(=O)Nc1ccccc1C(=O)C(=O)O,-8.44% (inactive),

SMILES,"activity, negative = inhibition",AC50
CC(=O)O[C@H]1CC[C@@]2(C)C(=CC[C@@H]3[C@H]4CC[C@@H]([C@H](C)C(=O)O)[C@]4(C)CC[C@H]32)C1,1.09% [at 11.4 µM] (inactive),
Cc1nnc(S(=O)(=O)c2ccc(N=Nc3c(N)nc(N)nc3N)cc2)s1,4.76% [at 11.4 µM] (inactive),
CC(C)(C)NC(=O)CSC(=Nc1ccc(F)cc1)NC#N,-11.3% [at 2.29 µM] (inactive),
Cc1cc(=O)c2cc(Cl)ccc2[nH]1,-16.9% (inactive),
COc1ccc(-n2c(=O)c(-c3ccc(Cl)cc3)nc3cnc(N4CCNCC4)nc32)cc1,-1.14% (inactive),
CN(C)CCNc1ncnc2c1sc1nc(N3CCOCC3)c3c(c12)CC(C)(C)SC3,-10.7% (inactive),
O=C(Cn1c(-c2cscn2)nc2ccccc21)Nc1cc(F)ccc1F,,14.1 µM (active)
COCCNc1cc(-c2c(C)noc2C)ncn1,10.1% (inactive),
COc1ccccc1N(CC(=O)NCC1CCCO1)C(=O)CNS(=O)(=O)c1ccc(C)cc1 (stereo not given),,7.94 µM (active)
O=C(O)/C=C\C=C/c1ccc2c(c1)OCO2,-6.19% [at 11.4 µM] (inactive),
CCCCNN,-7.03% [at 11.4 µM] (inactive),
COc1cc2nc3c(c([Si](C)(C)C(C)(C)C)c2cc1OC)Cn1c-3cccc1=O,,3.98 µM (active)
CCSc1nnc(-c2ccc(Cl)cc2)c2ccccc12,15.9% [at 2.29 µM] (inactive),
CCc1ccc(/C=C\C(=O)N2CCc3ccccc3C2)cc1,-11.1% (inactive),
Cc1cccc(NC(=O)CSc2nc(COc3ccccc3)nc3ccccc23)c1C,,3.98 µM (active)
COc1cccc(CN2C(=O)N(C(C)C)C(N(O)C(=O)NC(C)C)C2(C)C)c1OC (stereo not given),-12.5% [at 2.29 µM] (inactive),
CN(C)c1ccc(-c2cncnc2N(C)Cc2ccco2)cc1,,0.631 µM (active)
Cc1nc2cnc(Oc3ccccc3)nc2n(C)c1=O,-6.94% (inactive),
O=C(c1cccc(F)c1)N1CCC[C@@]2(CCN(Cc3nccs3)C2)C1,,7.94 µM (active)
CCCCCCCCCCCCCCCC(=O)NC[C@@H](COP(=O)([O-])OCC[N+](C)(C)C)OCC,,25.1 µM (active)
CN(C)c1ccc(/C=C2/C(=O)N(c3ccc([N+](=O)[O-])cc3)N=C2N2CCOCC2)cc1,-29% (inactive),
COc1ccccc1CN1CCCC2(CCN(C(=O)c3ccncc3)CC2)C1,,6.31 µM (active)

SMILES,"activity, negative = inhibition",AC50
CCc1cccc2c(C=C(C#N)C#N)cn(CC(=O)N3CCCCC3)c12,-27.8% (inactive),
C/C(=N\N1CCN(C2c3ccccc3-c3ccccc32)CC1)c1ccncc1,,1 µM (active)
CS(=O)(=O)Nc1cccc(-c2nc(Nc3ccccc3)c3ccccc3n2)c1,,10 µM (active)
COCCn1c(=O)c(-c2ccccc2)nc2cnc(Nc3cccc(OC)c3)nc21,-26.2% (inactive),
CN(C)C(=O)c1ccc(-c2ccc3ncnc(NCc4cccs4)c3c2)cc1,,10 µM (active)
CN(C)CCNC(=O)c1cc(Br)ccc1Cl,-12.1% (inactive),
Cc1nn(C(C)C(=O)Nc2ccc(Cl)cn2)c(C)c1[N+](=O)[O-] (stereo not given),,15.8 µM (active)
Cc1ccc(C)c(C(=N)c2ccccc2Cc2ccccc2)c1,,3.98 µM (active)
CN(C)C(=O)c1ccc(-c2cncnc2NCCc2cnc[nH]2)cc1,,6.31 µM (active)
CCOc1cc(CNCCc2ccc(S(N)(=O)=O)cc2)ccc1OCc1ccc(Cl)cc1,,0.398 µM (active)
O=c1nc2ccccc2c2n1C[C@H](CN1CCN(c3ccccc3)CC1)N2,-8.5% (inactive),
O=C(Nc1ccc2c(c1)OCCO2)c1cc2sccc2n1Cc1ccc(F)cc1,,5.01 µM (active)
O=C(c1ccncc1)N1CCC2(CCN(Cc3ccccc3)CC2)CC1,,15.8 µM (active)
COc1cc(C(=O)NC(=S)Nc2ccc(Cl)c(C(=O)O)c2)cc(OC)c1OC,-9.66% [at 11.4 µM] (inactive),
Cc1nc(NS(=O)(=O)c2ccc(Br)cc2)c2c3c(sc2n1)CCC3,,11.2 µM (active)
CCOC(=O)Cn1nnc2c(sc3nc4c(c(-c5ccc(Cl)cc5)c32)CCC4)c1=O,10.9% (inactive),
O=c1c(-c2ccc(F)cc2)nc2cncnc2n1C1CC1,-29.9% (inactive),
O=C(N/N=C1\CCCc2ccccc21)c1ccc([N+](=O)[O-])cc1Cl,-11.3% [at 2.29 µM] (inactive),
Nc1nc2c(nc(Br)n2[C@@H]2O[C@H]3COP(=O)(O)O[C@@H]3[C@H]2O)c(=O)[nH]1,-9.7% (inactive),
